In PubChem BioAssay (NCI):
The panel holds about 79,000 compounds, 15% with a hit somewhere; the sample as a whole holds those more often. Activity calls are given as the source filed them. No stated cut-off is given here; in the data, active means growth inhibition above about 70%; inactive means the rest.

How the values were obtained:
[1] = NCI Yeast Anticancer Drug Screen. Data for the mec2-1 strain (AID 157); conditions: S. cerevisiae mec2-1 strain, hits give high values
In short: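 Test agents were screened against the mec2-1 yeast strain, with defined DNA repair or cell cycle alteration. Growth was scored as inhibition against vehicle-only controls.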

[2] = NCI Yeast Anticancer Drug Screen. Data for the rad14 strain (AID 159);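 further: 0% = growth of vehicle-treated control cultures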; conditions: S. cerevisiae rad14 strain growth inhibition, hits give high values
In short: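 DNA repair-defective yeast, compound-exposed; % growth inhibition derived by comparison with vehicle-treated controls.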

[3] = NCI Yeast Anticancer Drug Screen. Data for the sgs1 mgt1 strain (AID 161);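 further: 0% = growth of cultures given vehicle only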; conditions: S. cerevisiae sgs1 mgt1 strain, hits give high values
In short: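 Inhibition of yeast growth, normalised to vehicle-treated controls, is reported for a strain bearing genetic alterations in DNA damage repair.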

[4] = NCI Yeast Anticancer Drug Screen. Data for the CLN2oe strain (AID 163);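 further: 0% = growth of vehicle-only control cultures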; conditions: S. cerevisiae CLN2oe strain, hits give high values
In short: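 Here, growth inhibition in a cell-cycle-altered yeast strain after compound exposure was quantified against vehicle control growth.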

[5] = NCI Yeast Anticancer Drug Screen. Data for the cln2 rad14 strain (AID 165);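 further: 0% = growth equal to vehicle treated cultures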; conditions: S. cerevisiae cln2 rad14 strain, hits give high values
In short: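 Growth of compound-exposed yeast (cln2 rad14 genotype) measured and expressed as inhibition relative to vehicle.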

[6] = NCI Yeast Anticancer Drug Screen. Data for the bub3 strain (AID 167); conditions: S. cerevisiae bub3 mutant strain, hits give high values
In short: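 In this screen, a yeast mutant lacking normal mitotic checkpoint function is challenged with compound. Relative growth versus vehicle gives the inhibition value.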

[7] = NCI Yeast Anticancer Drug Screen. Data for the wt2 strain (AID 169);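 further: 0% = growth of vehicle-treated yeast cultures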; conditions: S. cerevisiae wt2 strain growth inhibition, hits give high values
In short: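 Genetically defined yeast strains from a DNA-repair/cell-cycle panel were used. Compound-exposed yeast growth was measured, and the inhibition was calculated relative to vehicle treatment.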

[8] = NCI Yeast Anticancer Drug Screen. Data for the mlh1 strain (AID 171);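 further: 0% = growth of vehicle-treated control cultures of the same strain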; conditions: S. cerevisiae mlh1 strain growth inhibition, hits give high values
In short: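 Here the genetically defined yeast mutant is grown with each compound, and the extent to which its growth falls below that of vehicle-exposed cells is reported.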

[9] = NCI Yeast Anticancer Drug Screen. Data for the sgs1 strain (AID 173);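 further: 0% = growth of vehicle-only control cultures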; conditions: S. cerevisiae sgs1 mutant, hits give high values
In short: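 Relative growth inhibition, referenced to vehicle, was determined in a yeast strain with a defined alteration affecting DNA damage repair or cell cycle control after compound exposure.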

[10] = NCI Yeast Anticancer Drug Screen. Data for the mlh1 rad18 strain (AID 175); conditions: S. cerevisiae mlh1 rad18 strain growth inhibition, hits give high values
In short: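 In this whole-cell yeast screen, a strain with altered DNA damage repair is challenged with compound, and its growth is measured against matched vehicle-treated controls.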

[11] = NCI Yeast Anticancer Drug Screen. Data for the rad18 strain (AID 177); conditions: S. cerevisiae rad18 mutant growth inhibition, hits give high values
In short: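 Screen uses a yeast strain with a defined lesion in DNA damage repair; compound effect is read as loss of growth compared to untreated vehicle cultures.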

[12] = NCI Yeast Anticancer Drug Screen. Data for the rad52 strain (AID 147);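 further: 0% = growth of vehicle-treated control cultures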; conditions: S. cerevisiae rad52 mutant growth inhibition, hits give high values
In short: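 Measured: yeast growth inhibition. System: strain with a defined DNA damage repair alteration. Reference: vehicle-treated control cultures.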

[13] = NCI Yeast Anticancer Drug Screen. Data for the wt1 strain (AID 149);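 further: 0% = growth of vehicle-treated wt1 cultures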; conditions: S. cerevisiae wt1 strain (SPY 50644) growth inhibition, hits give high values
In short: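 wt1 strain grown with compound or vehicle; inhibition taken from the growth difference.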

[14] = NCI Yeast Anticancer Drug Screen. Data for the rad50EPP+ strain (AID 151);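 further: 0% = growth of vehicle-treated control cultures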; conditions: S. cerevisiae rad50 mutant strain, hits give high values
In short: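 One strain with a rad50 alteration (rad50EPP+) was compound-treated, its growth then compared to that of vehicle controls.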

[15] = NCI Yeast Anticancer Drug Screen. Data for the mgt1 strain (AID 153); conditions: S. cerevisiae mgt1 mutant growth inhibition, hits give high values
In short: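 After exposure of the mgt1 yeast mutant to compound, growth was measured and reported as inhibition compared with vehicle controls.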

[16] = NCI Yeast Anticancer Drug Screen. Data for the rad50 strain (AID 155);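 further: 0% = growth of vehicle-only cultures of the same strain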; conditions: S. cerevisiae rad50 strain growth inhibition, hits give high values
In short: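 DNA repair mutant yeast, compound exposure, growth read-out; inhibition is taken relative to vehicle.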

[17] = at 5.0 µM (retest, dose inferred, filed as 0.5)
[18] = at 50.0 µM (retest, dose inferred, filed as 5.0)

Measured: growth inhibition

CCC1(O)C(=O)OCc2c1cc1n(c2=O)Cc2cc3c(N)cccc3nc2-1 (centres undefined)
inactive: [1]; [17] 7% | [1]; at 11.0 µM -12% | [1]; at 33.0 µM -18% | [1]; [18] 12% | [1]; at 50.0 µM -0.85% | [1]; at 100.0 µM -35% | [2]; at 1.2 µM -10% | [2]; at 3.7 µM -10% | [2]; at 11.0 µM -19% | [2]; at 33.0 µM -17% | [2]; at 100.0 µM -23% | [3]; [17] 24% | [3]; [18] 19% | [3]; at 50.0 µM -2.35% | [4]; at 1.2 µM -8% | [4]; at 3.7 µM -15% | [4]; at 11.0 µM -33% | [4]; at 33.0 µM -34% | [4]; at 100.0 µM -41% | [5]; [17] 21% | [5]; [18] 14% | [5]; at 50.0 µM -6.95% | [6]; at 1.2 µM -37% | [6]; at 3.7 µM -28% | [6]; [17] 14% | [6]; at 11.0 µM -34% | [6]; at 33.0 µM -47% | [6]; [18] 6% | [6]; at 50.0 µM -9.3% | [6]; at 100.0 µM -33% | [7]; at 1.2 µM -16% | [7]; at 3.7 µM -18% | [7]; at 11.0 µM -17% | [7]; at 33.0 µM -30% | [7]; at 100.0 µM -38% | [8]; at 1.2 µM -23% | [8]; at 3.7 µM -22% | [8]; at 11.0 µM -11% | [8]; at 33.0 µM -34% | [8]; at 100.0 µM -44% | [9]; at 1.2 µM -19% | [9]; at 3.7 µM -7% | [9]; at 11.0 µM 0% | [9]; at 33.0 µM 6% | [9]; at 100.0 µM 7% | [10]; [17] 16% | [10]; [18] 16% | [10]; at 50.0 µM -65.3% | [11]; at 1.2 µM -42% | [11]; at 3.7 µM -37% | [11]; at 11.0 µM -31% | [11]; at 33.0 µM -26% | [11]; at 100.0 µM -48%

Nc1cc2ccccc2cc1N
active: [14]; at 100.0 µM 76% | [16]; at 50.0 µM 89.3% | [1]; at 50.0 µM 91.5% | [3]; at 50.0 µM 88.7% | [5]; [18] 70% | [5]; at 50.0 µM 90.1% | [6]; [18] 95% | [6]; at 50.0 µM 90.5% | [10]; at 50.0 µM 90.8%
inactive: [12]; at 1.2 µM -47% | [12]; at 3.7 µM -35% | [12]; at 11.0 µM -41% | [12]; at 33.0 µM -39% | [12]; at 100.0 µM 25% | [13]; at 1.2 µM -28% | [13]; at 3.7 µM -14% | [13]; at 11.0 µM -17% | [13]; at 33.0 µM 3% | [13]; at 100.0 µM 20% | [14]; at 1.2 µM -37% | [14]; at 3.7 µM -13% | [14]; at 11.0 µM 40% | [14]; at 33.0 µM 59% | [15]; at 1.2 µM -30% | [15]; at 3.7 µM -42% | [15]; at 11.0 µM -33% | [15]; at 33.0 µM -23% | [15]; at 100.0 µM -18% | [16]; at 1.2 µM -33% | [16]; at 3.7 µM -23% | [16]; [17] 14% | [16]; at 11.0 µM -26% | [16]; at 33.0 µM 12% | [16]; [18] 17% | [16]; at 100.0 µM 63% | [1]; at 1.2 µM -41% | [1]; at 3.7 µM -45% | [1]; [17] 4% | [1]; at 11.0 µM -46% | [1]; at 33.0 µM -35% | [1]; [18] 15% | [1]; at 100.0 µM -15% | [2]; at 1.2 µM -15% | [2]; at 3.7 µM -17% | [2]; at 11.0 µM -13% | [2]; at 33.0 µM -16% | [2]; at 100.0 µM 6% | [3]; [17] 19% | [3]; [18] 26% | [4]; at 1.2 µM 10% | [4]; at 3.7 µM 4% | [4]; at 11.0 µM 4% | [4]; at 33.0 µM 23% | [4]; at 100.0 µM 45% | [5]; [17] 21% | [6]; at 1.2 µM -35% | [6]; at 3.7 µM -36% | [6]; [17] 25% | [6]; at 11.0 µM -30% | [6]; at 33.0 µM -38% | [6]; at 100.0 µM 24% | [7]; at 1.2 µM -18% | [7]; at 3.7 µM -18% | [7]; at 11.0 µM -25% | [7]; at 33.0 µM -34% | [7]; at 100.0 µM -28% | [8]; at 1.2 µM -22% | [8]; at 3.7 µM -22% | [8]; at 11.0 µM -18% | [8]; at 33.0 µM -11% | [8]; at 100.0 µM 16% | [9]; at 1.2 µM 13% | [9]; at 3.7 µM 20% | [9]; at 11.0 µM 16% | [9]; at 33.0 µM 33% | [9]; at 100.0 µM 63% | [10]; [17] 6% | [10]; [18] 40% | [11]; at 1.2 µM -22% | [11]; at 3.7 µM -26% | [11]; at 11.0 µM -16% | [11]; at 33.0 µM -1% | [11]; at 100.0 µM 46%

Cc1ccc(S(=O)(=O)Nc2cccc3cccnc23)cc1
inactive: [12]; at 1.2 µM 10% | [12]; at 3.7 µM 14% | [12]; at 11.0 µM 25% | [12]; at 100.0 µM 52% | [13]; at 1.2 µM 15% | [13]; at 3.7 µM 14% | [13]; at 11.0 µM 18% | [13]; at 100.0 µM 39% | [14]; at 1.2 µM 16% | [14]; at 3.7 µM 17% | [14]; at 11.0 µM 16% | [14]; at 33.0 µM 62% | [14]; at 100.0 µM 66% | [15]; at 1.2 µM 14% | [15]; at 3.7 µM -5% | [15]; at 11.0 µM 25% | [16]; at 1.2 µM 15% | [16]; at 3.7 µM 25% | [16]; [17] 46% | [16]; at 11.0 µM 22% | [16]; at 50.0 µM 46% | [1]; at 1.2 µM 7% | [1]; at 3.7 µM 18% | [1]; [17] 49% | [1]; at 11.0 µM 23% | [1]; at 50.0 µM 20.2% | [1]; at 100.0 µM 60% | [2]; at 1.2 µM -19% | [2]; at 3.7 µM -16% | [2]; at 11.0 µM 16% | [2]; at 100.0 µM 56% | [3]; [17] -15% | [3]; [18] 41% | [3]; at 50.0 µM 59% | [4]; at 1.2 µM 15% | [4]; at 3.7 µM 12% | [4]; at 11.0 µM 41% | [4]; at 33.0 µM 69% | [4]; at 100.0 µM 46% | [5]; [17] 25% | [5]; [18] 54% | [5]; at 50.0 µM 48% | [6]; at 1.2 µM -11% | [6]; at 3.7 µM -14% | [6]; [17] 29% | [6]; at 11.0 µM -3% | [6]; at 33.0 µM 50% | [6]; [18] 23% | [6]; at 50.0 µM 27.7% | [6]; at 100.0 µM 15% | [7]; at 1.2 µM -13% | [7]; at 3.7 µM -5% | [7]; at 11.0 µM 8% | [7]; at 33.0 µM 53% | [7]; at 100.0 µM 59% | [8]; at 1.2 µM 14% | [8]; at 3.7 µM 3% | [8]; at 11.0 µM 9% | [8]; at 100.0 µM 62% | [9]; at 1.2 µM 1% | [9]; at 3.7 µM 4% | [9]; at 11.0 µM 44% | [9]; at 100.0 µM 63% | [10]; [17] 44% | [11]; at 1.2 µM 9% | [11]; at 3.7 µM 4% | [11]; at 11.0 µM 25%
active: [12]; at 33.0 µM 75% | [13]; at 33.0 µM 71% | [15]; at 33.0 µM 77% | [15]; at 100.0 µM 79% | [16]; at 33.0 µM 79% | [16]; [18] 97% | [16]; at 100.0 µM 84% | [1]; at 33.0 µM 79% | [1]; [18] 98% | [2]; at 33.0 µM 72% | [8]; at 33.0 µM 78% | [9]; at 33.0 µM 82% | [10]; [18] 100% | [10]; at 50.0 µM 71% | [11]; at 33.0 µM 74% | [11]; at 100.0 µM 71%
